Assay outcomes (PubChem)
Rows were chosen to be rich in hits. Some 9.3% of all compounds tested hit in one or more screens of this group.
FMDV inh: blocks foot and mouth disease virus. Potency, µM (doses to about 57.9 µM), for the others: at the highest dose activity change, negative = inhibition, hits mostly inhibitors. 1.2% of 410,000 active. FMDV antiviral cell-based qHTS; calls by dose curve; tested in HEK293T cells; note: read-out not given here; potency is the fitted concentration of half-maximal effect; nearly all actives have a fitted effect of over 45% in size
Sm TGR block: inhibitors of Schistosoma mansoni thioredoxin glutathione reductase | Q962Y6 | purified TGR, DTNB reduction, TNB absorbance 405 nm | Potency, µM (series often up to 114 µM), for the others: top-dose activity change, negative = inhibition, most hits filed as inhibitors | 3% of 360,000 active; note: potency is the fitted concentration of half-maximal effect; nearly all actives have a fitted effect of over 60% in size
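Kinetic colorimetric format: TGR-catalysed, NADPH-driven DTNB reduction monitored via TNB absorbance. Enzyme dispensed at 20 nM; compound exposure 15 min at room temperature before reaction start.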
HCV inh: HCV inhibition; Potency, µM (highest dose often 41.8 µM), inactives show at the top dose activity change, negative = inhibition, most hits filed as inhibitors; 3.4% of 340,000 active; Huh7.5.1 HCVcc-Cre infection, luciferase reporter, 44 h; note: potency is the fitted concentration of half-maximal effect
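Cells (1,000/well) were plated 4 h before compound, then infected with HCVcc-Cre virus (~0.5 moi). After 44 h further culture, infection was read as luciferase luminescence following a 15 min substrate incubation at room temperature.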
VACV mCherry inh: vaccinia inhibition (mCherry reporter); Vaccinia virus mCherry reporter infection, fluorescence; Potency, µM (titrated, usually from 36.5 µM), without a hit: at the highest dose activity change, negative = inhibition, most hits filed as inhibitors; 0.63% of 310,000 active; AID 720579; calls by dose curve; tested in A549 cells; note: potency is the fitted concentration of half-maximal effect; nearly all actives have a fitted effect of over 35% in size
VACV Venus inh: inhibitors of vaccinia virus (Venus reporter). 0.46% of 330,000 active. Vaccinia virus Venus reporter expression, fluorescence. AID 720580. Potency, µM (series often up to 36.5 µM), for the others: at the top dose activity change, negative = inhibition, hits mostly inhibitors; calls by dose curve; tested in A549 cells; note: potency is the fitted concentration of half-maximal effect; nearly all actives have a fitted effect of over 30% in size
HCMV inh: blocks human cytomegalovirus replication; HFF cells, HCMV-luciferase reporter, 72 h; active compounds read low; activity change, negative = inhibition, % at 57.5 µM; 4.5% of 410,000 active; AID 1259415; in the data active = activity change below about -60%; inconclusive = no clear call, values can overlap the other calls; inactive = above about -39%
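Two compound doses tested in HFFs infected with HCMV-luciferase, MOI 1 PFU/cell, 72 h at 37C. Lysate luminescence read with OneGlo; data normalized against buffer-only and 10uM Salinomycin inhibitor controls.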
* = called active by the depositor; i = inactive; ? = inconclusive; nt = no result shown; + = active, no number; ! = not confirmed by another sample; [ ] = remark or other dose. Unless noted, calls come from the whole dose curve; as a rule, active = well fitted curve in the direction sought with a large enough effect; inconclusive = small, poorly fitted or top-dose-only effect, or another doubt; inactive = no such curve, though single readings can be large; an effect the other way counts as inactive or inconclusive. % is set by controls: 0 for no effect and ±100 for the full control effect.

SMILES	FMDV inh	Sm TGR block	HCV inh	VACV mCherry inh	VACV Venus inh	HCMV inh
COc1cccc(CNC(=O)c2ccc(C)c(S(=O)(=O)N3CCOCC3)c2)c1	3.3%	-4.4%	?	i	-12.0%	-34.5
CC(C)Oc1ccc(/C(O)=C2/C(=O)C(=O)N(CCN3CCOCC3)C2c2ccccc2)cc1 (stereo not given)	-22.8%	0.0%	0.1%	nt	?	5.7
COc1ccccc1OC(C)C(=O)N1CC(=O)Nc2ccccc21 (stereo not given)	-2.3%	-5.9%	-17.4%	-1.0%	8.2%	-72.2*
Cn1cc(CN(CCCN2CCOCC2)C(=S)Nc2cccc(Cl)c2)c2ccccc21	-16.5%	0.5%	8.91µM*	?	-25.3%	-77.9*
O=c1[nH]c(CN2CCN(c3ccc(O)cc3)CC2)nc2scc(-c3ccc(Cl)cc3)c12	-29.3%	nt	6.31µM*	nt	nt	?
CC(=O)Nc1cccc(C(=O)OC(C)C(=O)Nc2ccc(S(=O)(=O)N3CCCC3)cc2)c1 (stereo not given)	-20.2%	-2.6%	?	nt	nt	12.3
O=C(COc1ccc(Cl)cc1)N(c1ccccc1Cl)C1CN2CCC1CC2 (stereo not given)	?	4.7%	10µM*	-19.4%	-28.0%	-2.2
CCCCCCn1c(-c2cccs2)n[nH]c1=S	22.0%	7.0%	0.5%	i	-12.5%	-80.3*
Cc1cc(NC(=O)CSCC(=O)N(C)Cc2ccc(F)cc2)no1	-5.3%	-1.1%	9.2%	-21.2%	-14.4%	22.1
CC12CCC(C(=O)Nc3ccc(Cl)cc3)([C@H](Br)C1=O)C2(C)C (stereo not given in full)	-26.7%	6.6%	4.7%	i	-4.2%	-60.5*
CC(=O)Cn1ncc(N2CCOCC2)cc1=O	-7.1%	-7.3%	14.4%	nt	nt	45.1
O=C(CSc1ccsc1[N+](=O)[O-])Nc1cc(F)ccc1F	37.4%	35.5µM*	-7.8%	-15.0%	-15.3%	-2.8
COc1cc2c(=O)n(Cc3ccccc3)c(=O)n(CC(=O)NCc3ccco3)c2cc1OC	-21.1%	2.4%	?	nt	-19.2%	19.9
O=C(Cn1ncc(Cl)c(Cl)c1=O)N1CCN(S(=O)(=O)c2ccc3ccccc3c2)CC1	28.2µM*	22.4µM*	5.62µM*	?	?	-85.6*
NC(=S)NNc1ccc(Cl)c(Cl)c1	-16.3%	2µM*	-9.8%	nt	nt	0.5
CC(C)c1ccc(NS(=O)(=O)c2ccc3[nH]cc(C(=O)N4CCCC4)c(=O)c3c2)cc1	30.9%	-0.8%	nt	1.7%	5.2%	4.1
Cc1ccccc1-c1nc(CS(=O)CC(=O)NC2CCCC2)c(C)o1 (stereo not given)	22.3%	0.0%	2.9%	nt	nt	-14.6
O=C(CSc1nc(=O)n(Cc2ccco2)c2c1CCC2)Nc1cccc(F)c1	-6.7%	-10.0%	nt	-22.8%	-4.7%	-38.7
CC(C)(C)c1ccc(-c2nc3[nH]c(=O)cc(NC(=O)c4ccco4)n3n2)cc1	4.9%	-4.0%	25.0%	nt	nt	19.9
COc1ccccc1C1C2=C(CC(C)(C)CC2=O)N(CC(=O)O)C2=C1C(=O)CC(C)(C)C2	5.5%	?	?	nt	nt	1.9
Cc1ccccc1CN1CCN(C(=O)CC(C)C)CC1	-3.3%	50.1µM*	-1.0%	nt	nt	-8.8
C=C(C)Cc1c(C)c(C#N)c2[nH]c3ccccc3n2c1=O	?	-12.6%	?	-19.3%	-26.2%	-66.0*
C/C(=N\O)c1cccc(Br)c1	-5.4%	-6.4%	10.2%	nt	nt	5.3
O=C(CN(C(=O)Cn1nnc(-c2ccccc2F)n1)c1cnc2ccccc2c1)NCC1CCCO1 (stereo not given)	-6.8%	?	2.6%	-0.2%	3.3%	-24.3
CC(C)CCNc1nc2c(c(=O)[nH]c(=O)n2C)n1CC(O)COC(C)C (stereo not given)	-3.2%	-5.2%	10.2%	nt	-14.9%	-65.6*
SMILES	FMDV inh	Sm TGR block	HCV inh	VACV mCherry inh	VACV Venus inh	HCMV inh
O=C(CC1Sc2ncnn2C1=O)Nc1ccc(Cl)cc1 (stereo not given)	-9.9%	5.62µM*	3.3%	-2.2%	-7.8%	-18.7
CCOc1ccc(C2=CS/C(=C(\C#N)c3nnc4n3CCCCC4)N2CC)cc1	?	-3.5%	?	?	-22.1%	-62.5*
CCOC(=O)c1cccc(-c2ccc(C=O)o2)c1	31.1%	50.1µM*	-16.2%	-14.0%	-4.2%	53.7
COCCn1c(C)cc(O)c(C(c2ccccc2OC)N2CCN(c3ccccc3)CC2)c1=O (stereo not given)	-29.8%	3.55µM*	nt	-8.7%	-9.3%	9.8
COc1ccc(-c2noc(N3CCC(C(=O)N4CCN(c5ccccc5OC)CC4)CC3)n2)cc1	0.0%	0.2%	nt	-3.0%[7.34 µM]	-18.1%[7.34 µM]	-76.6*
O=C(Cn1ncc2c([nH]c3ccccc32)c1=O)NCCCN1CCN(c2ccccc2)CC1	-18.3%	0.9%	-14.6%	3.6%[7.34 µM]	0.5%[7.34 µM]	8.6
COc1ccccc1-c1ccc(=O)n(CC(=O)NC2CCc3ccccc32)n1 (stereo not given)	-9.3%	11.5%	-7.8%	-14.0%	-11.9%	-87.4*
CN1CCN(c2ccc(NC(=O)c3cc4ccccc4o3)cc2)CC1	47.4%	-15.4%	?	nt	nt	97.1
Cc1csc(CN(C)C(=O)CC2C(=O)NCCN2Cc2ccc(Cl)c(F)c2)n1 (stereo not given)	-1.5%	44.7µM*	18.1%	nt	nt	+
O=[N+]([O-])c1ccc(N=Nc2ccc(O)cc2O)cc1	10.1%	-3.3%	?	?	?	-99.4*
Cc1ccc(OCC(=O)c2cc(C)n(Cc3cccs3)c2C)c([N+](=O)[O-])n1	17.8µM*	nt	?	?	?	-94.1*
CCN1CCN(c2ccc(NC(=O)c3ccc(Br)o3)cc2)CC1	28.1%	-21.8%	-5.9%	nt	nt	50.2
COc1ccc(CCNC(=O)c2ccc(CS(=O)(=O)c3ccc(C)cc3)o2)cc1OC	31.6µM*	-9.3%	14.1µM*	i	-8.5%	-28.4
O=C(O)c1ccc(-n2c(=O)c3ccccc3c3ccccc3c2=O)cc1	35.5µM*	?	8.0%	-1.1%	-13.8%	-26.0
O=C1CCCN1CCCN=c1c([N+](=O)[O-])nn(-c2ccc(Cl)cc2)n1O	0.5%	-1.5%	11.2µM*	?	?	-27.4
Cc1ccccc1OCC(=O)Nc1ccc2[nH]c(=O)sc2c1	-19.9%	4.2%	nt	-4.3%	-7.5%	-23.5
Cc1noc(C)c1CSCC(=O)N1CCN(c2ccc(F)cc2)CC1	?	-8.2%	?	?	-25.3%	-60.3*
Cc1cccc(NC(=O)c2ccccc2NC(=O)CCC(=O)O)c1	8.6%	-7.2%	33.4%	i	-15.0%	-79.4*
